CYP2C19 act = cytochrome P450 2C19 (human) activation; P33261; recombinant CYP2C19, luciferin-H EGE luminescence; stronger effect = higher value; 0 = fully inhibited enzyme, 1 = untreated enzyme; activation factor at 5 µM; 96,000 tested, under 10 active; AID 1025;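 active = activation factor of at least 2 at 5 µM in the primary screen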
Target sequence (P33261 whole entry, looked up): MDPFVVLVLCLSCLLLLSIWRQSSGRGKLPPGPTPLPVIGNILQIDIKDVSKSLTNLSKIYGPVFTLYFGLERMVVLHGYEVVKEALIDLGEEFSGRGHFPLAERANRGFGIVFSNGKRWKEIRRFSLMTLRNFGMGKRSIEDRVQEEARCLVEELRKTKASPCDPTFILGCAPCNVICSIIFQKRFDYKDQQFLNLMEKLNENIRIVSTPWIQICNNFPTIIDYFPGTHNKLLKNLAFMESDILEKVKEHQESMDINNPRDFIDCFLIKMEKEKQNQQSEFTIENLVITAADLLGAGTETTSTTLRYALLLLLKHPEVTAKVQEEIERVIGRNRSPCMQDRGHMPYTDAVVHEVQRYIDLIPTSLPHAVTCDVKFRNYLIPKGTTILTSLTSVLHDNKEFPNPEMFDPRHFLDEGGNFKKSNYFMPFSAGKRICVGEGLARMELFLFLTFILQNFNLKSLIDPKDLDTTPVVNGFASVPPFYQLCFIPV
CYP2C9 inhib = human CYP2C9 inhibition. 20% of 96,000 active. CYP2C9 Supersomes, luciferin-H conversion, luminescence. P11712. inhibition, % at 5 µM;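 active = blocking of liver enzyme CYP2C9 beyond about 50% at 5 µM, limit read from the data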
PLAP act = human PLAP activation | purified PLAP enzyme, luminescent substrate read-out; stronger effect = higher value | activation fold at 20 µM | 1.2% of 96,000 active; in the data active = activation fold above about 2
CYP2C9 activ = increases human cytochrome P450 2C9 activity | 1.4% of 96,000 active | activation factor at 5 µM | P11712 | AID 1024 | recombinant CYP2C9, luciferin-H conversion, luminescence; stronger effect = higher value; factor 1 = untreated enzyme, 0 = blocked;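 active = activation factor of 2 or more for CYP2C9 at a 5 µM dose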
CYP2C19 inhib = human CYP2C19 inhibition; P33261; CYP2C19 Supersomes, luciferin-H EGE luminescence, 30 min; inhibition, % at 5 µM; 21% of 96,000 active; AID 778;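 active = CYP2C19 inhibition above a set limit at 5 µM in the primary screen, cut at about 50% in these data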
A number is an active result; i = inactive. Shown are actives, neighbours in structure and some others; about 31% of the full set was active somewhere.

SMILES	CYP2C19 act	CYP2C9 inhib	PLAP act	CYP2C9 activ	CYP2C19 inhib
Cc1cccc(C)c1NC(=O)/C(=C/c1ccco1)c1ccccc1	i	70	i	i	i
c1cncc(-c2nn3c(Cn4cnc5ccccc54)nnc3s2)c1	i	i	i	i	i
COc1cccc(CN2CCN(C(=O)CC(C)C)CC2)c1	i	i	i	i	i
CCOC(=O)N1CCC(NC(=O)CCc2nc(-c3ccc(C)cc3)no2)CC1	i	73	i	i	i
COc1ccc(CCNC(=O)C2CCCN2C(=O)Nc2cccc(C(C)=O)c2)cc1OC (stereo not given)	i	i	i	i	i
CN1C(=O)C2(c3ccccc31)C1CCCC=C1C(C#N)=C(N)C2(C#N)C#N (stereo not given)	i	i	i	i	i
CCOC(=O)Cc1cc(OC)c(OC)cc1Cc1cc(OC)c(OC)cc1CC(=O)OCC	i	i	i	i	55
CCN(CC)c1ccc(NC(=O)c2cc(Cl)ccc2OC)cc1	i	i	i	2.9	i
O=C(Cn1ccc2ccccc2c1=O)NCCC(=O)N1CCN(c2cccc(C(F)(F)F)c2)CC1	i	i	i	i	i
COc1ccccc1N1CCN(C(=O)c2c(C)cc(=O)oc2C)CC1	i	i	i	i	i
COc1ccc(/C(O)=C2/C(=O)C(=O)N(CCCN(C)C)C2c2ccccc2)cc1Cl (stereo not given)	i	i	i	i	i
O=C(Cn1nnc(-c2cccc(C(F)(F)F)c2)n1)NC1CCCC1	i	i	i	2.5	i
CCOC(=O)c1cnc2cc(Cl)c(OC)cc2c1NCC1CCCO1 (stereo not given)	i	70	i	i	i
CCOC(=O)c1ccccc1NS(=O)(=O)c1ccccc1	i	i	i	i	98
CCN1CCN(Cc2ccc(NC(=O)CC3Oc4ccc(C)cc4NC3=O)cc2)CC1 (stereo not given)	i	i	i	i	i
O=C(NCc1ccccc1F)c1cccs1	i	i	i	i	59
Cc1cccc(C)c1OCc1nnc(SCC(=O)Nc2ccccc2F)o1	i	59	i	i	i
O=C(NCc1ccccc1)N(Cc1nc2ccccc2c(=O)[nH]1)C1CCCC1	i	53	i	i	i
CC(C)(C)c1cc(NCCCn2ccnc2)n2ncc(-c3ccc(Cl)cc3)c2n1	i	66	i	i	i
Cn1c(CC2C(=O)Nc3ccc(Br)cc32)nc2ccccc2c1=O (stereo not given)	i	81.9	i	i	i
CC(=O)NC(=O)NC1OC(=O)C(Cl)=C1Cl (stereo not given)	i	i	i	i	i
Cc1cc(C)cc(-n2c(C)cc(/C=N/NC(=O)CN(c3c(C)cccc3C)S(C)(=O)=O)c2C)c1	i	i	2	i	i
O=C(Cc1ccccc1)N1CCCC(c2nc(-c3ccc(S(=O)(=O)N4CCCC4)cc3)no2)C1 (stereo not given)	i	73.4	i	i	i
CCC(C(=O)NC(C)(C)C)N(C(=O)Cn1nnc(-c2cccs2)n1)c1cnc2ccccc2c1 (stereo not given)	i	65	i	i	i
CCOC(=O)C1=C(C)N(c2ccccc2)C(=O)C1CC(=O)O (stereo not given)	i	i	i	i	53.1
SMILES	CYP2C19 act	CYP2C9 inhib	PLAP act	CYP2C9 activ	CYP2C19 inhib
CCOc1ccc(NC(=O)C(=O)NCCCn2ccnc2)cc1	i	60	i	i	73
Cc1ccc(NC2=NCC(=O)N2CCc2ccccc2)cc1C	i	i	i	i	98.0
c1ccc(-c2noc(-c3ccc4ccccc4c3)n2)nc1	i	i	i	i	i
CCCc1nc(SCC(=O)N2CCC(Cc3ccccc3)CC2)c2c(=O)n(C)c(=O)n(C)c2n1	i	95	i	i	66
COc1ccc2[nH]c(=O)c(CN(C)C(=O)c3ccncc3)cc2c1	i	60	i	i	92
CCOc1cc(C2NC(=O)NC(O)(C(F)(F)F)C2C(=O)c2ccc(OC)cc2)ccc1O (stereo not given)	i	i	i	i	i
O=c1c(-c2nnc(SCc3ccc(Cl)cc3)o2)cccn1Cc1ccccc1	i	i	i	i	91
CCNC(=O)/N=C1/NC(=O)C(C(C)C)O1 (stereo not given)	i	i	i	i	i
O=C1CCCc2sccc2N1	i	i	i	i	i
c1ccc2c(c1)OCC(c1csc3ncnc(N4CCCC4)c13)O2 (stereo not given)	i	94	i	i	99
CCCn1c(-c2ccc(F)cc2)cnc1SCC(=O)O	i	i	i	i	i
Cn1c(=O)c(Cc2ccccc2)c(O)c2ccccc21	i	i	i	i	70.8
CCn1c(C)nc2cc(-c3nc4n(n3)Cc3ccccc3-4)ccc21	i	i	i	i	84
Cc1ccc(NS(=O)(=O)c2ccc(NS(=O)(=O)c3cccs3)cc2)cc1	i	87	i	i	i
COC(=O)c1cc(C#N)c(Oc2ccccc2OC)nc1C	i	52	i	i	72
O=C(Cn1nc(-c2ccc(N3CCOCC3)c([N+](=O)[O-])c2)c2ccccc2c1=O)N1CCCCC1	i	i	i	i	i
N#Cc1nc(COc2ccc(F)cc2)oc1N1CCN(Cc2ccccc2)CC1	i	93	i	i	73
COc1ccccc1N1CCN(Cc2ccc(Br)o2)CC1	i	54	i	i	93
Cc1cc(C)nc(NCC(O)CNc2ccccc2C)n1 (stereo not given)	i	i	i	i	i
Cc1nn(-c2cc(N3CCOCC3)ccc2[N+](=O)[O-])c(=O)c2ccccc12	i	i	i	i	i
O=[N+]([O-])c1cc(Cl)cc(/C=N\Nc2ccccn2)c1O	i	50	i	i	54
CN1CCc2nc(SCCOc3ccccc3)c(C#N)cc2C1	i	i	i	i	91.2
O=C(c1ccc(S(=O)(=O)Nc2ccccc2)cc1)N1CCOCC1	i	i	i	i	i
COCCOC(=O)c1[nH]c2c(c1C)C(=O)CC(c1ccco1)C2 (stereo not given)	i	72.3	i	i	i
CC(C)(C)c1cc(CN2CCOCC2)c(C(=O)O)o1	i	i	i	i	i
SMILES	CYP2C19 act	CYP2C9 inhib	PLAP act	CYP2C9 activ	CYP2C19 inhib
NC(=O)CCc1c[nH]c2ccccc12	i	i	i	i	i
Cc1cccc(NC(=O)NCC(F)(F)F)n1	i	i	i	i	i
COc1ccccc1NC(=O)CSc1nnc(-c2ccoc2C)n1CC1CCCO1 (stereo not given)	i	i	i	i	i
Cc1cc(C)c(-c2cc(NC(=O)CSc3nncn3C)n(-c3ccccc3)n2)cc1C	i	i	i	i	i
COc1ccc(Nc2nc(C(=O)NCCCN3CCOCC3)cs2)cc1	i	i	i	i	i
CC1CCCC(NC(=O)COC(=O)c2ccc3ccccc3n2)C1C (stereo not given)	i	i	i	i	62
